# Source: PubChem BioAssay
# Target: Neurogenic locus notch homolog protein 3 (Homo sapiens) (UniProt Q9UM47)
# Assay: NOTCH3 binders on small-molecule microarray, primary screen, biochemical, 635/667 nm fluorescence (AID 1096)
# Details: NOTCH3 binding, 635 nm fluorescence, higher = more signal
# Sequence of Neurogenic locus notch homolog protein 3 (Homo sapiens) (Q9UM47 whole entry, looked up): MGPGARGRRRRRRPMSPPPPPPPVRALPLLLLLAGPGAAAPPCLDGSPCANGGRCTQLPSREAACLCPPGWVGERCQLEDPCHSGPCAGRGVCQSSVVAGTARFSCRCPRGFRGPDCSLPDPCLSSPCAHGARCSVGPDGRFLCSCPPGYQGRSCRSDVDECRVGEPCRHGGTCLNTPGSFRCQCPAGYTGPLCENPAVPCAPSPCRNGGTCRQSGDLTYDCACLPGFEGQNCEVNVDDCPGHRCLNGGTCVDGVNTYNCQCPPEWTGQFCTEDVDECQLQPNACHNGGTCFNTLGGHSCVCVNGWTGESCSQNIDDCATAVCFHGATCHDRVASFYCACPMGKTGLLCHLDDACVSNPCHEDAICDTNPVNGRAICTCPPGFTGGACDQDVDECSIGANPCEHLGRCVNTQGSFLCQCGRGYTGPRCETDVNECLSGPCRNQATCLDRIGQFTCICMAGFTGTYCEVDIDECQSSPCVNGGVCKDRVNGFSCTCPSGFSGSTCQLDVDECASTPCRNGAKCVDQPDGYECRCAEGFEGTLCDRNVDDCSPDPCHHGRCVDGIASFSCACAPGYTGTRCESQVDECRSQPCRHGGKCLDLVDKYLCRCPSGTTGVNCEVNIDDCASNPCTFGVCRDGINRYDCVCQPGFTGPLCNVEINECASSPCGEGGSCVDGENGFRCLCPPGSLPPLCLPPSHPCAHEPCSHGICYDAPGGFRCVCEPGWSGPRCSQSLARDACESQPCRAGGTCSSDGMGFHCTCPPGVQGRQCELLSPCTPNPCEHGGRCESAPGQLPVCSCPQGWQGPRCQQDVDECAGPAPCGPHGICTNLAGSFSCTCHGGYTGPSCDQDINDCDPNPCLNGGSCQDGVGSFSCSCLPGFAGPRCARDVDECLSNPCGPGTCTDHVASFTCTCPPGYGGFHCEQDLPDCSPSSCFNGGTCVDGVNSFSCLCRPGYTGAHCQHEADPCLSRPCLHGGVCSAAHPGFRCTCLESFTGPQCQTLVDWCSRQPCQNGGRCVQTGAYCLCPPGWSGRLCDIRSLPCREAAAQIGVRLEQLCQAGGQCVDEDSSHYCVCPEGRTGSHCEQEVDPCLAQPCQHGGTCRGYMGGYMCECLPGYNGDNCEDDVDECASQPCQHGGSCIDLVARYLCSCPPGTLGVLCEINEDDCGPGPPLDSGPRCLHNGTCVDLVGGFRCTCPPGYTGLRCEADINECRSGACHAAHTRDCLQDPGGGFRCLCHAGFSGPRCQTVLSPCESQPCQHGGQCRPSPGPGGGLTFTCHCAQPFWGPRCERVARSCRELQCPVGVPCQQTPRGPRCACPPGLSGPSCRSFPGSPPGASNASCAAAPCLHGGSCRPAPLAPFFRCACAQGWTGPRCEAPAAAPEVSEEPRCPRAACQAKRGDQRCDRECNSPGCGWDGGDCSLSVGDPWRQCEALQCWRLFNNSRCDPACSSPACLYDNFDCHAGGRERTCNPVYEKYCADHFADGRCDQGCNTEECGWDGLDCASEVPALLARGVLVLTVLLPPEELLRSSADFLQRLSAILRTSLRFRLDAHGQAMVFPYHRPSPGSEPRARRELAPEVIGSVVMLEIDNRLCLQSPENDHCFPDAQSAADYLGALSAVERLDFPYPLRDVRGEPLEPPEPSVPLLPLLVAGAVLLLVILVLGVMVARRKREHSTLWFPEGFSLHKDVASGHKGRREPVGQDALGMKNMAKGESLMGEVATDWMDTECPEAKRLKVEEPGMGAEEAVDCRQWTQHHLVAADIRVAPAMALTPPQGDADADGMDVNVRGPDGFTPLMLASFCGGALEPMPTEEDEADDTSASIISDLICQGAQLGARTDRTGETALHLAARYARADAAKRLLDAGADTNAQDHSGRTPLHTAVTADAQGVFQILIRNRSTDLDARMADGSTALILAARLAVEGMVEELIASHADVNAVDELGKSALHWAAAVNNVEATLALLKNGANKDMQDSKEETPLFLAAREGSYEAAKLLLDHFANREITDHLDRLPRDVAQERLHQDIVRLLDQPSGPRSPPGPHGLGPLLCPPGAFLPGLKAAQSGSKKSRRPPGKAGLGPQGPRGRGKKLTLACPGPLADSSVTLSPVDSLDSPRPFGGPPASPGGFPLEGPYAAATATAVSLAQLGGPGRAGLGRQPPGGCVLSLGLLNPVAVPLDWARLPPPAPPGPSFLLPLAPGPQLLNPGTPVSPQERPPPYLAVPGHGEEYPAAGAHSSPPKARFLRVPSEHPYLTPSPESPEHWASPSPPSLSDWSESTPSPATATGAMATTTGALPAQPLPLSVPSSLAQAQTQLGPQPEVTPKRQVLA
row,SMILES,composite z-score
1,O=C1C[C@@H](O)[C@@H](O)[C@@H]2[C@@H]3C(=O)N(Cc4ccccc4)C(=O)[C@@H]3CC[C@@H]12,0.618
2,CCN1C(=O)[C@H]2[C@H]3[C@H](O)[C@H](O)CC(=NOCC(C)C)[C@@H]3CC[C@H]2C1=O,1.12
3,COC(=O)CC=C[C@@H](C)[C@@H](C=NOC[C@H]1O[C@H](c2ccccc2)C=C[C@@H]1Oc1ccc(OC)cc1)OC,-1.13
4,CC(CCN1CCc2nc(-c3ccccc3)c(-c3ccccc3)cc2C1)=NOC[C@@H](O)[C@H]1O[C@@H]2OC(C)(C)O[C@@H]2[C@H]1O,0.41
5,O=C(NN=C1C[C@@H](O)[C@@H](O)[C@@H]2[C@@H]3C(=O)N(C4CCCCC4)C(=O)[C@@H]3CC[C@@H]12)OCc1ccccc1,0.256
6,COc1ccc(O[C@H]2C=C[C@@H](c3ccccc3)O[C@@H]2CON=C(C)CCC(=O)OC[C@H]2O[C@H](c3ccccc3)C=C[C@@H]2Oc2ccc(OC)cc2)cc1,0.0708
